Experimental data published in the supplement of paper PMC3334620.
Whole data set: some 33,000 sequences, median “E-score (-0.5 to 0.5)” near -0.011, cut for the highest 2% near 0.28. The list comes from a sample in which the highest values are over-represented; it also holds similar and randomly drawn sequences.

Target: T1, Gcr1 (UniProt P07261)
T1 sequence: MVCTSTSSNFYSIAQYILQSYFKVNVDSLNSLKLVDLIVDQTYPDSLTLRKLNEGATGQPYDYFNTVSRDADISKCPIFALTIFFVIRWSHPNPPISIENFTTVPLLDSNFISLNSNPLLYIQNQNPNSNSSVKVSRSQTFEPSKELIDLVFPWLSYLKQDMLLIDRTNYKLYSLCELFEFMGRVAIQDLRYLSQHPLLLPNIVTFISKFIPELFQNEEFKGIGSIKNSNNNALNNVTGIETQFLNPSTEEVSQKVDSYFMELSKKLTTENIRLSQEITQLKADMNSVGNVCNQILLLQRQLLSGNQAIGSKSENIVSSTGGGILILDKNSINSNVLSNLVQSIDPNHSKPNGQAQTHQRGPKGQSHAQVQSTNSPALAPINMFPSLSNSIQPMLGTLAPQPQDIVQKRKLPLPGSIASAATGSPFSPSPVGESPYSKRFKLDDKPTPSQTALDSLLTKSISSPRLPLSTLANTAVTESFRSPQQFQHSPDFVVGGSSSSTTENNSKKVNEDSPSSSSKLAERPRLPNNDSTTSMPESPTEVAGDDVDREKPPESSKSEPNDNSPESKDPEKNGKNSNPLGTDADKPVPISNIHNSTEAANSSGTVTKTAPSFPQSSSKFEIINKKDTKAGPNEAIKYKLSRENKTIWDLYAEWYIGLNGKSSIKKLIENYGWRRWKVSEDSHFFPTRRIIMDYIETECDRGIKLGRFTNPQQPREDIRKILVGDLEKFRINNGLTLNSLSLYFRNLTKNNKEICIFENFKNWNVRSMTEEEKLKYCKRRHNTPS
Test: PBM E-score (8-mer binding enrichment) (E-score (-0.5 to 0.5)); higher = stronger / more preferred TF binding
Settings: protein concentration: 100 nM; construct: GST-full length
Description: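 Universal 'all 10-mer' protein binding microarrays (Agilent AMADID 015681) probed with GST-tagged S. cerevisiae TFs (full-length or DBD) made by in vitro transcription/translation (PURExpress), about 100-200 nM. Bound TF was detected with fluorescent anti-GST. Each ungapped 8-mer (which stands for itself and its reverse complement) is scored by the PBM enrichment score (E-score), a modified Wilcoxon-Mann-Whitney statistic from -0.5 to +0.5, computed with the Universal PBM Analysis Suite. Scale: above 0.35 generally sequence-specific binding.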

Point of comparison: GGATCCCA, “PBM E-score” value 0.391. Against it:
- AGGCATCG — lower, 0.0175
- AGGCATCA — lower, -0.162
- CGGCATCA — lower, 0.223
- AGGCATCC — lower, 0.387
- CGGCATCC — higher, 0.444
- CGGCATAC — lower, -0.113
- ACGCCTCA — lower, -0.137
- AGGCTGCC — lower, 0.382
- CGGCTGCC — lower, 0.376
- CGGCTGCA — lower, 0.0568
- CGGCTCCC — lower, 0.34
- AGGCTGCG — lower, 0.138
- CGGCTCCA — lower, 0.0712
- AGGCTCCC — lower, 0.24
- CTGCTGCC — lower, -0.0289
- AGGCTGCA — lower, -0.0233
- CTGTCTTA — lower, 0.0396
- CGCCATAC — lower, 0.127
- TACCAGCA — lower, 0.0312
- ACCCAGGT — lower, 0.0419
- CAACGCTG — lower, -0.0977
- ATTTTTCA — lower, 0.1
- ACGGCTCT — lower, -0.00284
- AAATGGCT — lower, 0.0656
- ACTCACCC — lower, -0.126
- CTGGAAGC — higher, 0.45
- GTGGAAGA — lower, 0.172
- ATGGAAGA — lower, -0.0302
- ATGGAAGC — lower, 0.344
- ATGGAAGG — lower, -0.201
- CTGGAAGA — lower, 0.0722
- CCATGGGC — lower, 0.0107
- ACCCCTGA — lower, 0.0403
- CCTGGTCG — lower, -0.127
- TCCCACGA — lower, 0.244
- CGCACCTA — lower, 0.0792
- GGCACCAA — lower, 0.335
- TGCACCAA — lower, -0.133
- AGCACCTA — lower, 0.241
- GGCACCAC — lower, 0.249
- GGCACCTA — lower, 0.281
- CCACAAAC — lower, 0.19
- ATGCATCC — lower, -0.00178
- ATGAAATG — lower, 0.104
- TCCCCAAA — lower, 0.226
- CGGGCGGC — lower, 0.0469
- AGGGCGCA — lower, -0.0301
- AGGGCGCG — lower, 0.194
- CGGGCGCA — lower, 0.0492
- AGGGCGCC — higher, 0.399
- CGGGCGCC — higher, 0.421
- ATTAAGGG — lower, 0.0551
- ATTATCCG — lower, 0.00436
- TACCTGAA — lower, 0.0937
- ATCAGGAG — lower, 0.0606
- CTCTCCAA — lower, -0.0761
- AGTGTCAG — lower, -0.142
- CCAGATAA — lower, 0.0427
- GCAGATAC — lower, 0.0819
- CCAGATTC — lower, 0.326
- CCAGATAC — lower, 0.294
- CCAGATTA — lower, 0.233
- ACAGATTC — lower, 0.176
- CCCTGCCA — lower, 0.0623
- CCGCGCAG — lower, -0.219
- AGGGATTG — lower, 0.0467
- GTGCACTA — lower, -0.146
- AGCTGGCA — lower, 0.0163
- GAAGCTTA — lower, 0.136
- TAAGCGGA — lower, -0.143
- GAAGCTCC — lower, 0.309
- CAAGCGGA — lower, -0.137
- CAAGCTTC — lower, 0.232
- GAAGCTCA — lower, 0.224
- GAAGCTTC — lower, 0.339
- AAAGCTCC — lower, -0.0149
- GAAGCGGA — lower, 0.328
- AAAGCTGA — lower, 0.113
- CAAGCTGA — lower, -0.139
- GAAGCTGA — lower, 0.322
- ATGGGCTC — lower, 0.102
- TCGGTGAA — lower, -0.0389
- GACCATAC — lower, 0.159
- CACAGCTA — lower, -0.0538
- AAAACGCT — lower, -0.0686
- TACCCGGA — lower, -0.0492
- GTAATGGA — lower, 0.0927
- CAGGCCCG — lower, -0.263
- TATAAGGA — lower, 0.124
- GCTTTGGA — lower, 0.0838
- AAACGCCG — lower, 0.0308
- CCGCTAGA — lower, -0.00443
- AGGCTTGG — lower, 0.0323
- AAAGCTGC — lower, -0.123
- CAAGCTGC — lower, 0.149
- GAAGCTGC — higher, 0.406
- CAATCGAG — lower, 0.00485
- CTTCCGAC — lower, -0.00712
- GAGTGATA — lower, -0.122
- CCGAAGGC — lower, -0.158
- ATCGAGGC — lower, -0.0857
- ACCAGATA — lower, 0.0838
- GAAGCCCA — lower, 0.368
- AAAGCCCC — lower, -0.121
- CAAGCCCA — lower, -0.244
- AAAGCCCA — lower, -0.0697
- GAAGCCCC — lower, 0.381
- CAAGCCCC — lower, -0.18
- AACGCGGT — lower, -0.107
- GTTAAATA — lower, 0.0652
- TCTAAGAA — lower, 0.0856
- CGTCTCCC — lower, 0.0616
- AGTCTCCA — lower, 0.0915
- CGTCTCCA — lower, 0.284
- CGGCCCCC — lower, 0.0724
- ACTAGTCG — lower, 0.065
- AGTCTGCA — lower, -0.179
- GAAGAGCA — lower, -0.0362
- CAGTGATA — lower, 0.0897
- AACCAAGG — lower, -0.00121
- AGATCCCC — lower, 0.156
- AGATCCCA — lower, 0.265
- TGCTCCCA — lower, -0.0935
- CGATCCCC — lower, 0.111
- GGATCCCC — lower, 0.362
- CGCTCCCA — lower, 0.132
- TGATCCCA — lower, 0.065
- GGCTCCCA — lower, 0.348
- AGTCTAGC — lower, 0.0246
- CTGATAAG — lower, 0.0222
- GTAGCTGA — lower, -0.023
- TATCTCGA — lower, -0.115
- GTTCCTTA — lower, 0.0517
- GGGCTCCA — lower, 0.318
- GGACTCCA — lower, 0.345
- AGGCTCCA — lower, 0.263
- GGGCTCGA — lower, -0.0878
- TGACTCCA — lower, 0.0388
- CGACTCCA — lower, 0.0419
- AGATGAGG — lower, -0.0257
- ATATTATG — lower, 0.132
- CTAGACCC — lower, -0.0797
- AAAGACTC — lower, -0.195
- CGCCATAG — lower, -0.14
- AAGTTCGA — lower, 0.0312
- GGAAGGCA — lower, 0.0904
- AAGTAGCT — lower, 0.208
- AAGCTTCG — lower, 0.129
- CAGCTTCA — lower, 0.0949
- CAGCTTGC — lower, -0.267
- AAGCTTCC — lower, 0.353
- AAGCTTCA — lower, -0.0647
- AAGCTTCT — lower, 0.184
- CAGCTTCG — lower, 0.328
- CTGCTTCC — lower, 0.177
- CAGCTTCC — higher, 0.457
- CAAGAGCG — lower, 0.0229
- GGGCGAGA — lower, -0.0433
- AAGATTAA — lower, 0.233
- AGAATGTG — lower, -0.221
- GAGTCCAC — lower, 0.257
- AACGCCTA — lower, -0.0917
- CGGATGCC — higher, 0.404
- CTGATGCC — lower, -0.0173
- CGGATTTC — lower, -0.122
- CGGATTCA — lower, -0.0182
- CGGATTCC — higher, 0.463
- AGGATTCG — lower, 0.126
- AGGATTCA — lower, -0.164
- CGGATGCA — lower, 0.0929
- AGGATTCC — lower, 0.373
